Experimental findings from article PMC5540273 (PLoS ONE, 2017) are described below.

Holding throughout (settings): concentration: 1 μM, replicates: in singlicate; n = 1
In experiment [1] the test system is PIP5K1A.
Experiment [2] concerns PIP5K1C.
Experiment [3] relates to PIP5K2B.
Experiment [4] deals with T1, PIP5K2C.
T1 construct: gene PIP4K2C

Experiment [5] concerns T2, PKAC-alpha.
T2 construct: gene PRKACA

Experiment [6] deals with T3, PKAC-beta.
T3 construct: gene PRKACB

Experiment [7] concerns PKMYT1.
Experiment [8] has as its system PKN1.
For experiment [9], the system named is PKN2.
Experiment [10] deals with PLK1.
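Also: KINOMEscan kinase panel screen.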

In the case of `FC(F)(F)c1ccc(/C=C/c2cncnc2Nc2ccc3[nH]c(Cc4ccccc4)nc3c2)cc1` [GW709199], the “%Inh” value in experiment [1] was determined as 32%; in experiment [2] it was 30%; in experiment [3] it was 0%; in experiment [4] it was 38%; in experiment [5], 0%; in [6], 29%. In addition, the “%Inh” value in experiment [7] is listed as 25%; in experiment [8] it was 0%; in [9], 12%; in [10] it was 0%.

For `CCS(=O)(=O)c1ccc(OC)c(Nc2nccc(-c3c(-c4cccc(NC(=O)c5c(F)cccc5F)c4)nn4ncccc34)n2)c1` [GSK326180], the “%Inh” value turned out to be 0% in [1]; 8% in experiment [2]; 0% in [3]; 40% in experiment [4]; 0% in experiment [5]; 0% in experiment [6]. In addition, the “%Inh” value in experiment [7], in experiment [8], in experiment [9] and in experiment [10] was 0% each time.

On to `O=C(Nc1cccc(-c2nn3ccccc3c2-c2ccnc(Nc3cccc(F)c3)n2)c1)c1c(F)ccc(F)c1Cl` [GSK357952], for which the “%Inh” value in [1] is 0%; in [2] it was 7%; in experiment [3], 8%; in [4] it was 0%; in [5], 13%; in experiment [6] it was 18%. Further, the “%Inh” value came out at 5% in experiment [7], 17% in [8], 0% in [9] and 0% in experiment [10].

As to `COC(=O)Nc1nc2cc(Oc3ccc(NC(=O)Nc4cc(C(F)(F)F)ccc4F)cn3)ccc2[nH]1.Cl.Cl` [GW681170], the “%Inh” value is 9% in [1]; 61% in experiment [2]; 12% in experiment [3]; 19% in experiment [4]; 0% in experiment [5]; 0% in experiment [6]. Also, the “%Inh” value in [7] worked out at 5%; in experiment [8], 15%; in [9], 15%; in [10], 0%.

As for `CSc1cccc2c(-c3ccncn3)c(-c3ccc(F)cc3)nn12` [GW514786], the “%Inh” value in [1] is listed as 0%; in experiment [2], 47%; in experiment [3], 8%; in [4], 8%; in experiment [5] it was 14%; in experiment [6], 36%. The “%Inh” value in experiment [7] was found to be 6%; in [8], 0%; in [9] it was 0%; in experiment [10] it was 7%.

On to `Oc1cc(Nc2ccnc3cc(I)ccc23)ccc1F` [GW552771], for which the “%Inh” value came out at 8% in experiment [1]; 13% in experiment [2]; 0% in [3]; 30% in experiment [4]; 0% in [5]; 0% in experiment [6]. Moreover, the “%Inh” value is given as 0% in experiment [7], 19% in experiment [8], 0% in experiment [9] and 0% in experiment [10].

On to `O=C(Nc1ccccc1F)NC1CCN(c2ccnc(Nc3ccc(F)cc3)n2)CC1` [GSK1379800], for which the “%Inh” value in experiment [1] was 1%; in [2], 47%; in experiment [3], 12%; in experiment [4], 23%; in experiment [5] it was 0%; in [6] it was 0%. Also, the “%Inh” value in experiment [7] was 7%; in [8], 0%; in [9] it was 0%; in experiment [10], 0%.

In the case of `O=C(O)C(F)(F)F.O=C(O)C(F)(F)F.O=c1[nH]ccc2nc(N[C@@H]3CCCNC3)nc(Nc3ccc(S(=O)(=O)N4CCOCC4)cc3)c12` [GSK2177277], the “%Inh” value came out at 72% in experiment [1]; 76% in experiment [2]; 94.4% in experiment [3]; 89% in experiment [4]; 82% in experiment [5]; 86% in [6]. Further, the “%Inh” value is recorded as 0% in experiment [7], 85% in experiment [8], 96.1% in [9] and 38% in experiment [10].

With `Cc1ccc(C)c(NC(=O)NC2CCN(c3ccnc(Nc4ccc(F)cc4)n3)C2)c1` (stereo not shown) [GSK1379720], the “%Inh” value in [1] is 0%; in experiment [2], 65%; in experiment [3], 38%; in experiment [4] it was 47%; in experiment [5] it was 0%; in experiment [6] it was 0%. Besides, the “%Inh” value in experiment [7] was found to be 5%; in experiment [8] it was 0%; in experiment [9], 0%; in [10], 0%.

For the compound `CCc1ccc(-c2ccc3c(c2)-c2c(cnn2C)S(=O)(=O)N3C)cc1`, the “%Inh” value is given as 0% in [1]; 24% in [2]; 0% in [3]; 77% in experiment [4]; 0% in experiment [5]; 12% in experiment [6]. The “%Inh” value in experiment [7] was found to be 30%; in experiment [8], 2%; in experiment [9], 0%; in [10], 0%.

Regarding `CC(=O)Nc1nc2cnc(Nc3cc(NC(=O)c4cccc(C5(C#N)CC5)c4Cl)ccc3C)nc2s1`, the “%Inh” value in experiment [1] worked out at 8%; in experiment [2], 4%; in experiment [3] it was 46%; in experiment [4], 0%; in experiment [5], 0%; in [6], 0%. For the same compound, the “%Inh” value in [7], in experiment [8], in experiment [9] and in [10] was 0% in each case.

In the case of `O=C(Nc1n[nH]c2cc(-c3ccoc3)ccc12)C1CC1` [SB-738481], the “%Inh” value in [1] is given as 28%; in experiment [2], 0%; in experiment [3], 18%; in [4], 0%; in [5], 0%; in experiment [6], 2%. For the same compound, the “%Inh” value in experiment [7] stood at 0%; in experiment [8] it was 0%; in [9], 22%; in experiment [10] it was 3%.

For `Cn1cc(-c2ccc3c(c2)CCN3C(=O)Cc2cccc(Cl)c2)c2c(N)ncnc21` [GSK2606590], the “%Inh” value in experiment [1] is given as 0%; in experiment [2] it was 22%; in experiment [3], 10%; in experiment [4] it was 1%; in experiment [5] it was 7%; in experiment [6], 5%. Moreover, the “%Inh” value in [7] is reported as 9%; in [8], 0%; in experiment [9] it was 0%; in [10], 7%.

Regarding `CC(=O)N1CCN(c2ccc(Nc3nccc(-c4sc(C(C)C)nc4-c4cccc(NS(=O)(=O)c5cccc(Cl)c5)c4)n3)cn2)CC1` [GSK1660437], the “%Inh” value in experiment [1] was determined as 0%; in experiment [2], 15%; in experiment [3], 15%; in experiment [4], 66%; in [5], 0%; in [6], 6%. Besides, the “%Inh” value in experiment [7] came to 0%; in [8] it was 57%; in [9], 12%; in experiment [10], 0%.

As to `COc1cccc(C2=C(Nc3ccc(Cl)c(C(=O)O)c3)C(=O)NC2=O)c1` [SB-390769], the “%Inh” value is 19% in experiment [1]; 60% in experiment [2]; 0% in experiment [3]; 28% in [4]; 0% in experiment [5]; 6% in experiment [6]. Also, the “%Inh” value in experiment [7] was determined as 4%; in [8] it was 0%; in [9], 0%; in [10], 0%.

With `O=c1[nH]cc(-c2ccc(N3CCOCC3)cc2)c2sc(-c3cn[nH]c3)cc12` [GSK2276055], the “%Inh” value was determined as 0% in [1]; 24% in experiment [2]; 1% in experiment [3]; 0% in experiment [4]; 0% in [5]; 0% in experiment [6]. The “%Inh” value stood at 0% in [7], 15% in experiment [8], 0% in experiment [9] and 7% in experiment [10].
